# Measurements published in PubChem BioAssay.
# Several values for one entry are separate records, joined by “and”; a condition that tells them apart may be missing. Equal values may be shown once. Activity calls are given as the source filed them.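 Rule for the calls, unless noted: active = mean z-score across replicates of 1.96 or higher in either the MELAS or the Rieske mutant cell line; inactive = the rest.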
# What was measured:
# [1] = polyglutamine-triggered caspase-3 activation inhibitors, cell-based (AID 1583); conditions: polyglutamine-induced caspase-3 activation, cell assay; stronger effect = higher value;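 tested at 10 µM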
# [2] = suppressors of polyQ aggregation in yeast, 75Q-TubU reporter (AID 1593); conditions: Yeast 75Q polyglutamine aggregation reporter
# [3] = inhibitors of mitochondrial cytochrome c release, biochemical, purified mitochondria (AID 1603); conditions: stronger effect = lower value;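 note: mouse liver mitochondria challenged with calcium chloride; signal normalized to the plate average as 100%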
# [4] = inhibitors of polyQ protein aggregation (AID 1604); conditions: polyglutamine-induced protein aggregation inhibition assay; stronger effect = higher value; tested at 2.5 µM
# [5] = enhancers of glutamate uptake in motor neurons, MN-1 cell line (AID 1612); conditions: MN-1 motor neuron cells, stronger effect = higher value;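 note: tested at 1 µM final; 0% = mean of DMSO vehicle wells on each plate; positive means more glutamate uptake than control and negative means less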
# [6] = suppressors of polyglutamine aggregation in yeast, 75Q-TubH (AID 1616); conditions: S. cerevisiae 75Q-TubH polyglutamine aggregation suppression; stronger effect = higher value
# [7] = stimulators of nuclear beta-catenin in C2C12, primary screen, imaging, WNT3A-conditioned medium, mouse C2C12, NPC library (AID 1117326; in the data active = nuclear beta-catenin stimulation mostly above about 4.2%, no sharp cut-off; inactive = mostly below about 10%); conditions: stronger effect = higher value
# [8] = stimulators of insulin release from INS-1E, primary screen, cell-based, 5 mM glucose, NPC library (AID 1117329;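 active = compound raises insulin release from rat beta cells at 5 mM glucose, no numeric limit stated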); conditions: rat INS-1E insulin secretion, at 10 µM, stronger effect = higher value
# [9] = growth inhibition of GSK3B-pretreated HCT116 cells – cell-based, CellTiter-Glo, 0.2 to 20 µM (AID 1117336;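 active = compounds lowering colon cancer cell viability after pretreatment blocking the GSK3B kinase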); conditions: HCT116 viability after GSK3B inhibitor, at 20 µM, stronger effect = higher value
# [10] = inhibition of endothelial tube formation, primary screen, imaging, VEGF stimulated, CD31 staining, tube area, NPC library (AID 1117340;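 active = compound that reduces growth-factor-driven endothelial tube area in a mixed cell culture, no cutoff stated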); conditions: VEGF-stimulated ADSC/ECFC co-culture, at 10 µM, stronger effect = higher value
# [11] = glucagon-like peptide 1 release enhancers, primary assay, NCI-H716 cell line, NPC library (AID 1117341;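 active = compound raises GLP1 secretion from the human gut endocrine cells, with no numeric limit stated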); conditions: NCI-H716 cells, at 10 µM, stronger effect = higher value
# [12] = HCT116 colon cancer cell growth inhibition, primary screen, CellTiter-Glo luminescence, NPC library (AID 1117342;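 active = compounds that lower survival of HCT116 colon cancer cells in the luminescence readout, no numeric limit stated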); conditions: at 20 µM (top of the series)
# [13] = CellTiter-Glo luminescent readout of SW480 viability loss, NPC library primary (AID 1117343;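 active = compounds that lower viability of the colon cancer cells in the luminescence readout, with no numeric limit stated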); conditions: CellTiter-Glo luminescence; at 20 µM (top of the series)
# [14] = decreased DLD-1 cellular survival, CellTiter-Glo luminescent readout, NPC compound collection, primary HTS (AID 1117346;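 active = compounds that lower survival of DLD-1 colon cancer cells in the luminescence readout, no cutoff given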); conditions: DLD-1 viability, CellTiter-Glo luminescence; at 20 µM (top of the series)
# [15] = target: 6-phosphogluconate dehydrogenase, decarboxylating (Homo sapiens) (UniProt P52209); experiment: 6PGD enzyme inhibitors, primary screen, biochemical, human, recombinant enzyme, NADPH absorbance (AID 1159550;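 active = at least 20% inhibition of 6-phosphogluconate dehydrogenase activity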); conditions: recombinant 6PGD, NADPH absorbance 341 nm; at 10 µM; stronger effect = higher value
# [16] = differential killing of epithelial or mesenchymal cells, primary screen, imaging, PC-3E GFP, TEM4-18 mCherry, co-culture (AID 1345086;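 active = compounds killing one labelled cell type while sparing the other, by normalised counts and ratio limits, not self-fluorescent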;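 for all read-outs here: cells exposed to compound for 72 h before imaging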;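 for red/green cell ratio (normalised): normalised mesenchymal count divided by normalised epithelial count so high means epithelial killing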); conditions: imaging cell counts, at 1 µM; for red/green cell ratio (normalised): actives lie on both sides, counts scaled to control wells, 1 = unselective
# [17] = survival rescue of mitochondrial mutant cells in low glucose, primary screen, MELAS cybrids, Rieske KO mouse fibroblasts, CellTiter-Glo (AID 1508586);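 note: z relative to plate mean and SD of compound and empty wells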
# [18] = target: NAD(+) hydrolase SARM1 (Homo sapiens) (UniProt Q6SZW1); experiment: SARM1 TIR NADase inhibitors, cell lysate, NAD-Glo luminescence (AID 1508614;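 active = compound whose remaining NAD level is above about 45 nM, limit read from the data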;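 note: higher remaining NAD means stronger inhibition of SARM1 NADase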); conditions: SAM-TIR HEK293T lysate NADase, at 1 µM, stronger effect = higher value
# [19] = target: Mitogen-activated protein kinase 7 (Homo sapiens) (UniProt Q13164); experiment: ERK5 transactivation activators in reporter cells, primary screen, cell-based, HTS (AID 1508626;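 active = luciferase signal above three times the same-plate solvent-only control wells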;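 note: luciferase driven by Gal4-ERK5 fusion binding five Gal4 sites before minimal TATA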); conditions: HeLa Gal4-ERK5 transactivation, 18 h, at 5 µM, stronger effect = higher value
# [20] = measured here: epithelial PC-3E GFP cell survival
# [21] = measured here: mesenchymal TEM4-18 mCherry cell survival
# [22] = MELAS cybrid survival, CellTiter-Glo 48 h, stronger effect = higher value
# [23] = Rieske KO mouse fibroblast survival, CellTiter-Glo 72 h
# Chain of NAD(+) hydrolase SARM1 (Homo sapiens) (Q6SZW1 whole entry, looked up, the tested form may be a part): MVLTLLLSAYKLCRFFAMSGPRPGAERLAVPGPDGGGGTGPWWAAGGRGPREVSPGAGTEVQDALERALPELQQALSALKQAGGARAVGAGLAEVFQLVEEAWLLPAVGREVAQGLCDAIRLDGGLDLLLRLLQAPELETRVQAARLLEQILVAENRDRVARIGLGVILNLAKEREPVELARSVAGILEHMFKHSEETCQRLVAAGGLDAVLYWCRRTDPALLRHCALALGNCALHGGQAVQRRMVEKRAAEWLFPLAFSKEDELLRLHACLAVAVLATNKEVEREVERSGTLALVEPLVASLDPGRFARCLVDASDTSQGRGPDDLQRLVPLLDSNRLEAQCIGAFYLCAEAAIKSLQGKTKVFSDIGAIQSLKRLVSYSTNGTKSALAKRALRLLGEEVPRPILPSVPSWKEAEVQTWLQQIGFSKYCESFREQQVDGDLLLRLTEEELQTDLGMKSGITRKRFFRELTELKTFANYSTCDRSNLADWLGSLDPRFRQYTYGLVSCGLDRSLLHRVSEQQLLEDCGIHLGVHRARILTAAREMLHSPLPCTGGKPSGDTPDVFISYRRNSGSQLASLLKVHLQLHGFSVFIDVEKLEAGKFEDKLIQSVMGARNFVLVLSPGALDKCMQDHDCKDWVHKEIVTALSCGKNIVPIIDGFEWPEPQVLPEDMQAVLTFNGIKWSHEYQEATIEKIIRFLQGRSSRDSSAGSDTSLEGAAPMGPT
# Chain of 6-phosphogluconate dehydrogenase, decarboxylating (Homo sapiens) (P52209 whole entry, looked up): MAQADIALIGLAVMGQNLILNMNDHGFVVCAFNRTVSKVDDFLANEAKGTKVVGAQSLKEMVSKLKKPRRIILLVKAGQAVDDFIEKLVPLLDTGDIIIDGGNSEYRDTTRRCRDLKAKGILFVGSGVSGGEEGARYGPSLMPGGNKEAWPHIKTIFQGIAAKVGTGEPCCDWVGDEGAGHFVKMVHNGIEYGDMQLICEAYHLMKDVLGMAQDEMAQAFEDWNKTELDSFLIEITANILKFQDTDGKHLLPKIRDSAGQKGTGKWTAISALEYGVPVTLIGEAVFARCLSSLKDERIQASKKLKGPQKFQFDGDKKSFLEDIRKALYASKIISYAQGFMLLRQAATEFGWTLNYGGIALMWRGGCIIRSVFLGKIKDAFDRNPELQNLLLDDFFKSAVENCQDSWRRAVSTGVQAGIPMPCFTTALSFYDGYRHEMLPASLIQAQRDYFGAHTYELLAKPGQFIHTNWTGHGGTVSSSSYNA
# Chain of Mitogen-activated protein kinase 7 (Homo sapiens) (Q13164 whole entry, looked up, the tested form may be a part): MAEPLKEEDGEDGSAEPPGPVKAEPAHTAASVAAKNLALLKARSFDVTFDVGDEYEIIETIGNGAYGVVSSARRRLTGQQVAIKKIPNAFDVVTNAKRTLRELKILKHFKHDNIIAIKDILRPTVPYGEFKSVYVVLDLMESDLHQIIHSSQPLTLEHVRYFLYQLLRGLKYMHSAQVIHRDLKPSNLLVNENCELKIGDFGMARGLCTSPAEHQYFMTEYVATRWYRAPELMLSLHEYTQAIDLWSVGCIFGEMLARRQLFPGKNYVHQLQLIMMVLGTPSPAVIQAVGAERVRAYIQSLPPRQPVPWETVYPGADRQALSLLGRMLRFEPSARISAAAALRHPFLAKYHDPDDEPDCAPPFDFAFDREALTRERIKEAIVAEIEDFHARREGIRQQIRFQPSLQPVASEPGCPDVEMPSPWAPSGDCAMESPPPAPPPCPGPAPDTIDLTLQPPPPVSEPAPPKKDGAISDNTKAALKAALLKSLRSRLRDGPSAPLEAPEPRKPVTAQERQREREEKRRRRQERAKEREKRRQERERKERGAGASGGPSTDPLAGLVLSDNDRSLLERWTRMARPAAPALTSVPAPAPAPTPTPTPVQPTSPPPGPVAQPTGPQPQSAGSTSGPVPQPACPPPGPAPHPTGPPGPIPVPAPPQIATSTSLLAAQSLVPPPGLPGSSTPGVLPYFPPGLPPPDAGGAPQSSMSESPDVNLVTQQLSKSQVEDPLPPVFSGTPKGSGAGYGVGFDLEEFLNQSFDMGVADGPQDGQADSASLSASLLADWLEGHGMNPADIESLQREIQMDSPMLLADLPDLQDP
smiles,measurement,setting,value
CCN(CC)CCCC(C)Nc1ccnc2cc(Cl)ccc12 (configuration not stated),inhibition,[1],9.86%
same,score,[2],1.1
same,cytochrome c release ratio,[3],1.15
same,inhibition of aggregation,[4],68.5%
same,glutamate uptake change,[5],-7.63%
same,aggregation suppression score,[6],1.49
same,nuclear beta-catenin stimulation,[7]; at 10 µM,1.4% (inactive)
same,nuclear beta-catenin stimulation,"[7]; stimulation, at 2 µM",-0.7%
same,insulin secretion stimulation,[8],11.2% (inactive)
same,viability decrease,[9],-10.8% (inactive)
same,tube area decrease,[10],23% (inactive)
same,GLP1 secretion stimulation,[11],6.3% (inactive)
same,inhibition of viability,[12],19.9% (inactive)
same,viability decrease (inhibition),[13],31.4% (inactive)
same,viability decrease (inhibition),[14],5.6% (inactive)
same,inhibition,[15],7.49% (inactive)
same,red/green cell ratio (normalised),[16],1.21 (inactive)
same,normalised cell number,[16]; [20],0.99
same,normalised cell number,[16]; [21],1.2
same,z-score,[17]; [22],0.423 (inactive) and -0.395 (inactive)
same,z-score,[17]; [23],0.725 and -1.28
same,remaining NAD,[18],10 nM (inactive)
same,luciferase signal,[19],40 AU (inactive)
CCCCCN=C(N)N/N=C/c1c[nH]c2ccc(OC)cc12,nuclear beta-catenin stimulation,[7]; at 10 µM,-2.1% (inactive)
same,nuclear beta-catenin stimulation,"[7]; stimulation, at 2 µM",5.8%
same,insulin secretion stimulation,[8],57.5% (active)
same,viability decrease,[9],118% (active)
same,tube area decrease,[10],111% (active)
same,GLP1 secretion stimulation,[11],53.2% (active)
same,inhibition of viability,[12],125% (active)
same,viability decrease (inhibition),[13],159% (active)
same,viability decrease (inhibition),[14],102% (active)
same,inhibition,[15],-7.67% (inactive)
same,red/green cell ratio (normalised),[16],1.12 (inactive)
same,normalised cell number,[16]; [20],0.96
same,normalised cell number,[16]; [21],1.08
same,z-score,[17]; [22],0.364 (inactive)
same,z-score,[17]; [23],1.74
same,remaining NAD,[18],10 nM (inactive)
same,luciferase signal,[19],68 AU (inactive)
CC(C)Cc1ccc(CC(=O)O)cc1,nuclear beta-catenin stimulation,[7]; at 10 µM,-0.7% (inactive)
same,nuclear beta-catenin stimulation,"[7]; stimulation, at 2 µM",-0.2%
same,insulin secretion stimulation,[8],0.2% (inactive)
same,viability decrease,[9],-11.5% (inactive)
same,tube area decrease,[10],-13.7% (inactive)
same,GLP1 secretion stimulation,[11],-1.8% (inactive)
same,inhibition of viability,[12],-3.5% (inactive)
same,viability decrease (inhibition),[13],4.2% (inactive)
same,viability decrease (inhibition),[14],-8% (inactive)
CC(C)NCC(O)c1ccc(O)c(O)c1 (configuration not stated),inhibition,[1],19.5%
same,score,[2],1.1
same,cytochrome c release ratio,[3],0.68
same,inhibition of aggregation,[4],84.7%
same,glutamate uptake change,[5],-0.29%
same,aggregation suppression score,[6],1.28
same,nuclear beta-catenin stimulation,[7]; at 10 µM,-0.3% (inactive)
same,nuclear beta-catenin stimulation,"[7]; stimulation, at 2 µM",1.9%
same,insulin secretion stimulation,[8],1.4% (inactive)
same,viability decrease,[9],54.1% (active)
same,tube area decrease,[10],-8.1% (inactive)
same,GLP1 secretion stimulation,[11],6.8% (inactive)
same,inhibition of viability,[12],33.2% (inactive)
same,viability decrease (inhibition),[13],28.5% (inactive)
same,viability decrease (inhibition),[14],23.6% (inactive)
same,inhibition,[15],-1.67% (inactive)
same,red/green cell ratio (normalised),[16],1.26 (inactive)
same,normalised cell number,[16]; [20],1.07
same,normalised cell number,[16]; [21],1.35
same,z-score,[17]; [22],-0.378 (inactive) and -0.294 (inactive)
same,z-score,[17]; [23],0.858 and -1.25
same,remaining NAD,[18],10 nM (inactive)
same,luciferase signal,[19],60 AU (inactive)
